# Source: PubChem BioAssay (Tox21)
# A number with no mark means an inactive call. Inconclusive results are not listed. Entries that show only a call come without a potency. Active and inactive are the calls of the source. Unless noted, calls come from the whole dose curve; as a rule, active = well fitted curve in the direction sought with a large enough effect in the repeat runs; inconclusive = weak or mixed curves; inactive = no such curve, though single readings can be large; an effect the other way counts as inactive or inconclusive.
# Tests used:
# [1] = target: Luciferin 4-monooxygenase (Photinus pyralis) (UniProt P08659); assay: qHTS assay to identify small molecule inhibitors of firefly luciferase (AID 1224835); note: nearly all actives have a fitted effect of over 25% in size; note: potency is the fitted concentration of half-maximal effect
# In short: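 Inhibition of purified Photinus luciferase is measured by luminescence. Substrate levels (D-luciferin, ATP) sit at their KM values. Each compound is tested in a concentration series.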
# [2] = qHTS assay to identify small molecule agonists of the constitutive androstane receptor (CAR) signaling pathway - cell viability counter screen (AID 1224836); note: nearly all actives have a fitted effect of over 45% in size
# In short: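 Using CellTiter-Fluor, viability of HepG2 cells harbouring hCAR and CYP2B6-2.2kb was measured following 23 h incubation with a 15-concentration compound series plus PK11195 (0.75 uM final).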
# [3] = qHTS assay to identify small molecule antagonists of the constitutive androstane receptor (CAR) signaling pathway - cell viability counter screen (AID 1224837); note: nearly all actives have a fitted effect of over 45% in size
# In short: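 HepG2 cells stably expressing hCAR and a CYP2B6-2.2kb reporter were plated and pre-incubated 4 hr at 37 C/5% CO2, then given compounds at 15 concentrations plus 50 nM CITCO (final). After 23 hr, viability was read by CellTiter-Fluor fluorescence.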
# [4] = target: Nuclear receptor subfamily 1 group I member 3 (Homo sapiens) (UniProt Q14994); assay: qHTS assay to identify small molecule antagonists of the constitutive androstane receptor (CAR) signaling pathway (AID 1224838); note: nearly all actives have a fitted effect of over 40% in size; note: potency is the fitted concentration of half-maximal effect
# In short: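 HepG2 cells stably co-transfected with hCAR and a CYP2B6-2.2kb luciferase reporter were seeded 4 h before compound addition at 15 concentrations. Cells were stimulated with 50 nM CITCO (final) for 24 h at 37 C; luciferase luminescence was then read.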
# [5] = target: Nuclear receptor subfamily 1 group I member 3 (Homo sapiens) (UniProt Q14994); assay: qHTS assay to identify small molecule agonists of the constitutive androstane receptor (CAR) signaling pathway (AID 1224839); note: nearly all actives have a fitted effect of over 15% in size; note: potency is the fitted concentration of half-maximal effect;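 for activation: HepG2 cells stably carrying human CAR and a CYP2B6 luciferase reporter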
# In short: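 Double-stable HepG2 cells (hCAR, CYP2B6-2.2kb) seeded 4 h before compound addition. Exposure 24 h with 0.75 uM PK11195 final. Luciferase detected by ONE-Glo.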
# [6] = qHTS assay to identify small molecule antagonists of the estrogen related receptor signaling pathway with the pleiotropic PPARgamma coactivator (PGC) from Tox21 10K library - cell viability counter screen (AID 1224840; active = well fitted cell-killing curve with a large enough effect in the repeat runs, not every such curve was filed as active; note: nearly all actives have a fitted effect of over 40% in size)
# In short: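 PGC/ERR cells were seeded at 2,000 cells/well and left 6 hours at 37 C/5% CO2 before pin-tool addition of compounds in DMSO. After 17.5 hours at 37 C, CellTiter-Fluor was added and fluorescence read 30 minutes later.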
# [7] = qHTS assay to identify small molecule agonists of the hypoxia (HIF-1) signaling pathway - cell viability counter screen (AID 1224844; calls by dose curve; note: nearly all actives have a fitted effect of over 50% in size)
# In short: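 HRE-bla ME-180 cells in medium with 0.5% dialyzed FBS were preincubated 5 hrs at 37C, exposed to compounds for 17 hrs, then viability was read as CellTiter-Glo luminescence after 30 min at room temperature, in the reporter wells.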
# [8] = qHTS assay to identify small molecule agonists of the hypoxia (HIF-1) signaling pathway (AID 1224846; active = well fitted activation curve with a large enough effect in the signal ratio in the repeat runs, not every such curve was filed as active; the % refers to the signal ratio)
# In short: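 HRE-bla ME-180 cells (beta-lactamase reporter under hypoxia response element) were plated at 2,000 cells/well in medium with 0.5% dialyzed FBS, rested 5 hrs, then given compounds in DMSO for 17 hrs at 37C, 5% CO2. Reporter induction was read with CCF4-AM FRET substrate.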
# [9] = qHTS RealTime-Glo MT Cell Viability Assay in HepG2 cells - 24 hour (AID 1224867); note: nearly all actives have a fitted effect of over 50% in size; note: potency is the fitted concentration of half-maximal effect
# In short: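 HepG2 cells (600/well) were dispensed with RealTime-Glo reagents, incubated 5 h at 37 °C, then treated with compounds in DMSO for up to 40 h. Nonlytic NanoLuc luminescence reflecting viable cells was read at each stated time point.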
# [10] = qHTS RealTime-Glo MT Cell Viability Assay in HEK293 cells - 32 hour (AID 1224868); note: nearly all actives have a fitted effect of over 50% in size; note: potency is the fitted concentration of half-maximal effect
# In short: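 HEK293 cells seeded with NanoLuc/prosubstrate reagent, rested 5 h at 37 C, then dosed and kept at 37 C up to 40 h. Nonlytic real-time luminescence from viable cells read at 0, 8, 16, 24, 32 and 40 h.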
# [11] = A CellTox Green Cytotoxicity Assay to monitor cytotoxicity in HEK293 cells - 0 hour (AID 1224869); note: nearly all actives have a fitted effect of over 50% in size
# In short: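 HEK293 cells premixed with CellTox Green dye were seeded at 600 cells/well and left 5 h at 37 C/5% CO2 before pin transfer of 23 nL compound in DMSO. Fluorescence from dye bound to dead-cell DNA was read during 40 h treatment.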
# [12] = qHTS RealTime-Glo MT Cell Viability Assay in HepG2 cells - 40 hour (AID 1224870); note: nearly all actives have a fitted effect of over 50% in size; note: potency is the fitted concentration of half-maximal effect
# In short: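 Real-time viability: cells seeded at 600 per well together with NanoLuc and cell-permeant prosubstrate, compounds added after 5 h incubation. Luminescence tracked at 0, 8, 16, 24, 32 and 40 h of exposure.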
# [13] = target: Thyrotropin receptor (Homo sapiens) (UniProt P16473); assay: qHTS assay to identify small molecule agonists of the thyroid stimulating hormone receptor (TSHR) signaling pathway (AID 1224843; calls by dose curve; note: nearly all actives have a fitted effect of over 45% in size; note: potency is the fitted concentration of half-maximal effect)
# In short: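 Screening of the Tox21 10K collection used HEK293 cells engineered with TSHR at 800 cells per well. After a 30-min room-temperature compound exposure, HTRF cAMP reagents were added and fluorescence recorded 1 h later.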
# [14] = qHTS assay to identify small molecule agonists of H2AX (AID 1224845; active = well fitted activation curve with a large enough effect in the signal ratio in the repeat runs, not every such curve was filed as active; the % refers to the signal ratio)
# In short: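 Phospho-H2AX Ser139 measured by HTRF (ex 320 nm; em 665 and 620 nm) after 24 hr antibody incubation. Compounds, 15 concentrations, 0.76% DMSO, were applied to CHO-K1 cells for 3hr at 37C before lysis.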
# [15] = qHTS assay to identify small molecule agonists of H2AX - cell viability counter screen (AID 1224847; calls by dose curve; note: nearly all actives have a fitted effect of over 30% in size; note: potency is the fitted concentration of half-maximal effect)
# In short: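 Quantitative HTS viability measurement: CHO-K1 wild-type cells in serum (10% FBS) medium, short 3 hr drug exposure at 37C with 0.76% DMSO, CellTiter-Glo luminescent detection.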
# [16] = qHTS assay to identify small molecule agonists of the estrogen related receptor signaling pathway with the pleiotropic PPARgamma coactivator (PGC) from Tox21 10K library (AID 1224842); note: nearly all actives have a fitted effect of over 15% in size
# In short: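 Luminescence from One-Glo (30 min, room temperature) measured after PGC/ERR cells had 18 h at 37 C with pinned compound (23 nL in DMSO). Cells had been seeded at 2,000 per well and pre-incubated 6 h.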
# [17] = qHTS assay to identify small molecule antagonists of the estrogen related receptor signaling pathway with the pleiotropic PPARgamma coactivator (PGC) from Tox21 10K library (AID 1224841; call rule not given here; note: potency is the fitted concentration of half-maximal effect)
# In short: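 PGC/ERR reporter cells were seeded at 2,000 cells/well and held 6 hours at 37 C/5% CO2 before pin-tool addition of compounds in DMSO. After 18 hours at 37 C, One-Glo was added and luminescence read after 30 minutes at room temperature.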
# [18] = qHTS assay to identify small molecule agonists of the estrogen related receptor (ERR) signaling pathway from Tox21 library (AID 1224849; calls by dose curve; note: nearly all actives have a fitted effect of over 15% in size); settings: ERR reporter cell line, ONE-Glo luciferase, 18 h; at 92.4 µM (top of the series) unless noted
# In short: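 ERR reporter cell line (NTP) seeded, rested 6 h at 37 C/5% CO2, then pinned with Tox21 compounds in DMSO. After 18 h at 37 C, ONE-Glo luciferase luminescence was read following 30 min at room temperature.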
# [19] = qHTS assay to identify small molecule antagonists of the estrogen related receptor (ERR) signaling pathway from Tox21 library (AID 1224848); note: nearly all actives have a fitted effect of over 50% in size; note: potency is the fitted concentration of half-maximal effect
# In short: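 Antagonist-mode screen of the Tox21 10K library in an NTP-provided ERR reporter cell line; 18 h compound exposure at 37 C, luminescence measured with ONE-Glo.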
# Sequence of Nuclear receptor subfamily 1 group I member 3 (Homo sapiens) (Q14994 whole entry, looked up): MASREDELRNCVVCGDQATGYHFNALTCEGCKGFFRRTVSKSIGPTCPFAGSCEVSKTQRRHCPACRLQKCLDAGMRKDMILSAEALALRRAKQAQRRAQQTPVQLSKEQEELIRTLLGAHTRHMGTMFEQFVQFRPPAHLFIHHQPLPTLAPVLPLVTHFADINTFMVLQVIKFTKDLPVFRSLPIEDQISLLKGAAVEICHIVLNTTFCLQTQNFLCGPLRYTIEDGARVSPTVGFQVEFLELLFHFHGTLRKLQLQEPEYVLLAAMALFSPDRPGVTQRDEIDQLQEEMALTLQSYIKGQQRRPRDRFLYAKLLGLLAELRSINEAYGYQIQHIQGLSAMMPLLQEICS
# Sequence of Thyrotropin receptor (Homo sapiens) (P16473 whole entry, looked up): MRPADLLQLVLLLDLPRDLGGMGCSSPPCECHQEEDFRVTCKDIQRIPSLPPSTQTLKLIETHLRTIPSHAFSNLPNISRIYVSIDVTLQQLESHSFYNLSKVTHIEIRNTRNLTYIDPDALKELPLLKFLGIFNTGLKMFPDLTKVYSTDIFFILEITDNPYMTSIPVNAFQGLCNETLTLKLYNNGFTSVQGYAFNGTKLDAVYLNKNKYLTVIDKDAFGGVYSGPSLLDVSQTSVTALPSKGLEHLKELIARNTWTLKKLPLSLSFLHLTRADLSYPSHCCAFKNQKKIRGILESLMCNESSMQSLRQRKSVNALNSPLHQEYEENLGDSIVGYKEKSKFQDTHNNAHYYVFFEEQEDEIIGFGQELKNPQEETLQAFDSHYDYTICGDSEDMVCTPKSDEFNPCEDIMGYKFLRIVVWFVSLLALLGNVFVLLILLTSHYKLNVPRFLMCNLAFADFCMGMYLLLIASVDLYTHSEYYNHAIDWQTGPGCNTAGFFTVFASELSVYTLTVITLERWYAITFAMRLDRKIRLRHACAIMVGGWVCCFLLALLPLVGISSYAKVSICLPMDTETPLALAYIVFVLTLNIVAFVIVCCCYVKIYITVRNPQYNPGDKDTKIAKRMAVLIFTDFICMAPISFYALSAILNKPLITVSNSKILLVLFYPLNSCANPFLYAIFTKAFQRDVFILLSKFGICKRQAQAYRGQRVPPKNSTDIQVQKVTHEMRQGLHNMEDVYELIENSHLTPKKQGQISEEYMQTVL
# Sequence of Luciferin 4-monooxygenase (Photinus pyralis) (P08659 whole entry, looked up): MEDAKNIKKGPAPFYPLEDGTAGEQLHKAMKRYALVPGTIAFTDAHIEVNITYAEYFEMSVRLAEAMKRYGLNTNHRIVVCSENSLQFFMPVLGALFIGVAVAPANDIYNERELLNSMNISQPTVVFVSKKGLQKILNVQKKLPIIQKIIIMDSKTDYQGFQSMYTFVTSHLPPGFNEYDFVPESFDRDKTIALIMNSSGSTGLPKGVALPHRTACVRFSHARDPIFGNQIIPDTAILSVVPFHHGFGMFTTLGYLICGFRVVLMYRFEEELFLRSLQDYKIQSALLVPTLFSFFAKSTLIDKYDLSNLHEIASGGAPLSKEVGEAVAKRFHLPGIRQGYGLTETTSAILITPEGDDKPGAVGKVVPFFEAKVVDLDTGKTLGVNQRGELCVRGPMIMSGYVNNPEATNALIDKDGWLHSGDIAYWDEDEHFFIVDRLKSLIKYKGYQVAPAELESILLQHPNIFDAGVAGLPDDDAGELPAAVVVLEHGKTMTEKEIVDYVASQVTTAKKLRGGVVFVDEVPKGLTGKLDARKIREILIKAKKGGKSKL
SMILES,Potency [1],Potency [2],Potency [3],Potency [4],Potency [5],Potency [6],Potency [7],outcome [8],Potency [9],Potency [10],Potency [11],Potency [12],Potency [13],Potency [14],Potency [15],Potency [16],Potency [17],"activity change, positive = activation [18]",Potency [19]
CCOP(=S)(OCC)Oc1cc(Cl)c(Br)cc1Cl,inactive,inactive,inactive,inactive,21.7 µM (active),inactive,inactive,inactive,inactive,inactive,inactive,inactive,–,–,–,–,–,–,–
C=CCC1([C@H](C)CCC)C(=O)NC(=O)NC1=O,inactive,inactive,inactive,inactive,inactive,–,inactive,inactive,inactive,inactive,inactive,inactive,inactive,inactive,inactive,–,–,–,–
O=C1C(=O)c2cccc3cccc1c23,inactive,inactive,inactive,inactive,61.1 µM (active),–,inactive,inactive,inactive,–,–,17.4 µM (active),inactive,–,inactive,–,–,–,–
CCCN(CCC)c1c([N+](=O)[O-])cc(S(C)(=O)=O)cc1[N+](=O)[O-],inactive,inactive,inactive,–,–,inactive,inactive,inactive,inactive,13.8 µM (active),inactive,inactive,–,inactive,inactive,inactive,–,–,–
Clc1ccc(C(OCCN2CCCCC2)c2ccccc2)cc1 (centres undefined),inactive,–,inactive,inactive,inactive,inactive,–,inactive,inactive,–,inactive,inactive,–,inactive,inactive,inactive,inactive,-17.2% [at 42.5 µM],–
II,28.3 µM (active),inactive,inactive,inactive,inactive,inactive,–,–,15.5 µM (active),inactive,–,5.49 µM (active),–,inactive,80 µM (active),–,–,–,–
CC(=O)C(C)(C)C,inactive,inactive,inactive,inactive,inactive,–,inactive,inactive,inactive,inactive,inactive,inactive,inactive,inactive,inactive,–,inactive,-0.0388%,inactive
COc1nn(CSP(=S)(OC)OC)c(=O)s1,35.6 µM (active),–,inactive,inactive,54.5 µM (active),–,–,inactive,inactive,inactive,inactive,inactive,–,–,–,–,–,–,–
CN1C[C@H](CNC(=O)OCc2ccccc2)C[C@@H]2c3cccc4c3c(cn4C)C[C@H]21,inactive,inactive,inactive,inactive,inactive,inactive,inactive,–,–,21.3 µM (active),inactive,–,inactive,inactive,inactive,–,–,–,–
CCC(COC(=O)c1cc(OC)c(OC)c(OC)c1)(c1ccccc1)N(C)C (centres undefined),inactive,inactive,inactive,inactive,–,–,inactive,–,inactive,–,inactive,inactive,–,–,–,–,–,–,–
O=C(C(Cl)(Cl)Cl)C(Cl)(Cl)Cl,inactive,inactive,inactive,–,–,inactive,inactive,inactive,inactive,inactive,inactive,inactive,–,inactive,inactive,–,–,–,–
O=C(OC1CCCCC1)c1ccccc1C(=O)OC1CCCCC1,inactive,inactive,inactive,inactive,–,inactive,inactive,inactive,inactive,inactive,–,inactive,–,inactive,106 µM (active),–,–,–,–
COP(=O)(OC)O/C(=C/Cl)c1cc(Cl)c(Cl)cc1Cl,inactive,inactive,inactive,–,–,–,inactive,–,inactive,–,inactive,inactive,–,inactive,–,–,8.13 µM (active),-67.5%,22.9 µM (active)
O=NN1CCNCC1,inactive,inactive,inactive,inactive,inactive,inactive,–,inactive,inactive,inactive,inactive,inactive,–,inactive,inactive,–,–,–,–
OC(c1ccc(Cl)cc1)(c1ccc(Cl)cc1)c1cccnc1,inactive,inactive,inactive,inactive,–,–,–,–,–,–,inactive,inactive,30.6 µM (active),inactive,–,inactive,61.1 µM (active),–,48.6 µM (active)
CC(c1ccc(O)cc1)(c1ccc(O)cc1)c1ccc(O)cc1,inactive,inactive,inactive,9.69 µM (active),inactive,–,inactive,–,inactive,54.9 µM (active),inactive,inactive,–,–,–,–,54.5 µM (active),-42.4%,54.5 µM (active)
COCC(C)N(C(=O)CCl)c1c(C)csc1C (centres undefined),inactive,inactive,inactive,–,–,–,inactive,inactive,inactive,inactive,inactive,inactive,–,inactive,inactive,–,21.7 µM (active),-54.8%,27.3 µM (active)
COP(=S)(OC)Oc1cc(Cl)c(I)cc1Cl,79.6 µM (active),inactive,inactive,inactive,54.5 µM (active),inactive,inactive,inactive,inactive,inactive,inactive,inactive,inactive,inactive,–,–,–,–,–
O=[N+]([O-])c1cc(C(F)(F)F)cc([N+](=O)[O-])c1Cl,inactive,inactive,–,inactive,inactive,–,–,inactive,inactive,–,inactive,inactive,inactive,inactive,inactive,–,inactive,–,61.4 µM (active)
